Reference: PubChem BioAssay (Tox21)
Values joined by “and” are separate entries in the source; they are usually repeats but may differ in a detail not shown here. Equal values may be shown once. Inconclusive results are not listed. Entries that show only a call come without a potency. More than one record can exist for a structure, and the calls need not agree. Active and inactive are the calls of the source. Calls follow the shape of the dose curve; as a rule, active = well fitted curve in the direction sought with a large enough effect in the repeat runs; inconclusive = weak or mixed curves; inactive = no such curve, though single readings can be large; an effect the other way counts as inactive or inconclusive.

Columns and labels:
[1] = qHTS assay for identifying genotoxic compounds that show differential cytotoxicity against isogenic chicken DT40 cell lines with known DNA damage response pathways - wild type cell line (AID 743012); also: nearly all actives have a fitted effect of over 60% in size
Procedure, shortened: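 Quantitative HTS on parental DT40 cells: 40 h compound treatment at 37 C/5% CO2, with viability then determined by CellTiter-Glo luminescence. Values serve as the DNA repair-proficient reference for differential cytotoxicity.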

[2] = qHTS assay for identifying genotoxic compounds that show differential cytotoxicity against isogenic chicken DT40 cell lines with known DNA damage response pathways - Rev3 mutant cell line (AID 743014); also: nearly all actives have a fitted effect of over 55% in size
[3] = qHTS assay for identifying genotoxic compounds that show differential cytotoxicity against isogenic chicken DT40 cell lines with known DNA damage response pathways - Rad54/Ku70 mutant cell line (AID 743015); also: nearly all actives have a fitted effect of over 60% in size
[4] = qHTS assay to identify small molecule antagonists of the androgen receptor (AR) signaling pathway - cell viability counter screen (AID 743033; also: nearly all actives have a fitted effect of over 45% in size)
[5] = qHTS assay to identify small molecule antagonists of the androgen receptor (AR) signaling pathway using the MDA cell line - cell viability counter screen (AID 743041; also: nearly all actives have a fitted effect of over 45% in size)
Procedure, shortened: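 MDA-kb2 AR-luc cells (MMTV-luciferase, AR/GR responsive) treated with compounds plus R1881 agonist for 16 h at 37C. CellTiter-Fluor added at 15.5 h; fluorescence read after 30 min in the same wells.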

[6] = qHTS assay to identify small molecule antagonists of the thyroid receptor (TR) signaling pathway - cell viability counter screen (AID 743064); also: nearly all actives have a fitted effect of over 50% in size
Procedure, shortened: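 Fluorescence from CellTiter-Fluor, added after 23.5 h exposure at 37 °C, reported viability of GH3.TRE-Luc cells co-treated with compound and 1 nM T3. Measured in the same wells as the luciferase TR readout.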
Potency is read from the fitted curve at half-maximal effect.

Row | SMILES | Potency [1] | Potency [2] | Potency [3] | Potency [4] | Potency [5] | Potency [6]
1 | O=P1(N(CCCl)CCCl)NCCCO1 (centres undefined) | inactive | inactive | inactive | inactive | inactive | inactive
2 | CCCn1cc[n+](C)c1 | inactive | inactive | inactive | inactive | inactive | inactive
3 | C=CCOC(Cn1ccnc1)c1ccc(Cl)cc1Cl (centres undefined) | 11.9 µM (active) and 48.7 µM (active) and 13.7 µM (active) | 21.1 µM (active) and 27.4 µM (active) and 12.2 µM (active) | 21.1 µM (active) and 43.4 µM (active) and 13.7 µM (active) | inactive and 49.1 µM (active) | inactive | 54.6 µM (active)
4 | O=C(O)CC(O)(CC(=O)O)C(=O)O | inactive | inactive | inactive | inactive | inactive | inactive
5 | CCCCCC[n+]1ccccc1 | – | – | – | 55.5 µM (active) and 55.3 µM (active) and inactive | – | inactive
6 | O=[N+]([O-])O | inactive and 42.1 µM (active) | inactive and 9.43 µM (active) | inactive and 29.8 µM (active) | inactive | inactive | inactive
7 | CCCCCCCCn1cc[n+](C)c1 | – | – | 607 nM (active) [middle of 4 runs] | 15.4 µM (active) and 11.1 µM (active) | 2.71 µM (active) and 1.53 µM (active) and 1.55 µM (active) | 54.4 µM (active)
8 | CC[N+]1(C)CCCC1 | inactive and 971 nM (active) | inactive and 612 nM (active) | inactive and 771 nM (active) | inactive | inactive | inactive
9 | O=S(=O)(O)O | inactive and 27.3 µM (active) | inactive and 61.1 µM (active) | inactive and 48.6 µM (active) | inactive | inactive | inactive
10 | Nc1ccc(-c2ccc(N)cc2)cc1 | – | 61.1 µM (active) | – | inactive | inactive | inactive
11 | CCCC[N+]1(C)CCCC1 | inactive | inactive | inactive | inactive | inactive | inactive
12 | COCC(=O)N(c1c(C)cccc1C)C(C)C(=O)OC (centres undefined) | inactive and 61 µM (active) | inactive and 61 µM (active) | inactive | inactive | inactive | inactive
13 | COc1ccc(N)cc1 | inactive | 60.6 µM (active) and 45.4 µM (active) | 53.5 µM (active) and 60.6 µM (active) and inactive | inactive | inactive | inactive
14 | O=C(O)CCl | inactive | inactive | inactive | inactive | inactive | inactive
15 | CNC | – | – | – | inactive | inactive | inactive
